# Results: PubChem BioAssay AID651657 (Broad Institute, 2012)
# Results with a measured potency or affinity are listed apart. Values without a mark were called inactive.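 Rule for the calls: active = signal falls, with fitted half-maximal concentration at most twice the top valid dose tested; inconclusive = flat curve with partial signal loss, or poor curve fit; inactive = the rest, including signal rising instead.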
# Molecular target: DNA repair and recombination protein RAD54-like (Homo sapiens) (UniProt Q92698)
# Sequence (Q92698 whole entry, looked up): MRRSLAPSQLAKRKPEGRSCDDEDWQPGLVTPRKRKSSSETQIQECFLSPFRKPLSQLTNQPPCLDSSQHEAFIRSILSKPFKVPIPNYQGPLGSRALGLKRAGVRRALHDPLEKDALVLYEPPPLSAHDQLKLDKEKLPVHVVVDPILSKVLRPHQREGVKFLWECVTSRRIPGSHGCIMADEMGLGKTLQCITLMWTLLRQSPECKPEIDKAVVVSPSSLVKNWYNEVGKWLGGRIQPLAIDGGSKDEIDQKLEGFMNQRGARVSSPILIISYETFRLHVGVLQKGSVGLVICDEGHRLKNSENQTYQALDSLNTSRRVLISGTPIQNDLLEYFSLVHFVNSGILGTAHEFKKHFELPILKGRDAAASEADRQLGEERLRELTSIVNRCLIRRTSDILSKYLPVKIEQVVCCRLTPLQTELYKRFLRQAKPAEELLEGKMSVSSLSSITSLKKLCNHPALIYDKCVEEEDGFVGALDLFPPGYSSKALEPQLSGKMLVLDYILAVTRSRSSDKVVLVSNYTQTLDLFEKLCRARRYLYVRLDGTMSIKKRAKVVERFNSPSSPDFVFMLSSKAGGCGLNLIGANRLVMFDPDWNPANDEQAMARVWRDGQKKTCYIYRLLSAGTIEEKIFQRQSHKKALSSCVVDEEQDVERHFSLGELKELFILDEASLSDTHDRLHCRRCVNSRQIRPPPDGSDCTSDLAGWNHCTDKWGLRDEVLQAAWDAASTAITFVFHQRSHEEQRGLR
# Assay: inhibitors of human RAD54 branch migration, confirmation, biochemical, fluorescence, cherry-picked samples, dose series (AID 651657)
# Conditions: FAM/BHQ fluorescence, 60 min; series mostly up to 50 µM; activity change, negative = inhibition: at the top concentration
row,Structure (SMILES),"activity change, negative = inhibition [%]"
1,COC(=O)Nc1nnc(COc2ccccc2)s1,0.398
2,C(=C/c1nccc2c1[nH]c1ccccc12)/c1ccc2c(c1)OCO2,-0.636
3,COc1cc(NC(=O)c2cccnc2Sc2ccc(C)c(C)c2)cc(OC)c1OC,-3.49
4,Cc1ccc(S(=O)(=O)CCSc2ccc(C(F)(F)F)cn2)cc1,4.28
5,COc1ccccc1NC(=O)Cn1nnc2sc3c(c2c1=O)CC(C)(C)OC3,-0.048
6,CCCC(c1nnnn1Cc1ccc(OC)cc1)N1CCN(c2ccccc2)CC1 (stereo not drawn),-0.873
7,CCN(CC)S(=O)(=O)c1ccc(Cl)c(C(=O)Nc2nnc(C)s2)c1,-3.81
8,COc1ccc(N2C(=O)CSC23CCCCC3)cc1,5.14
9,CCOC(=O)c1[nH]c2cc3c(cc2c1CCCN1C(=O)c2ccccc2C1=O)OCCO3,7.51
10,NC(=O)C1CCN(c2nc(-c3cccnc3)cs2)CC1,6.26
11,CN1CCN(CC(=O)Nc2nc(-c3c[nH]c4ccccc34)cs2)CC1,-12.8
12,CC(C)CSc1ncc(-c2cccc(C(F)(F)F)c2)cn1,0.208
13,Cc1cccc2cc3c(N)c(C#N)sc3nc12,-4.31
14,Cc1ccnc(Nc2nc(-c3sc(C)nc3C)cs2)c1,-2.56
15,COc1ccccc1C1=NOC(Cn2c(NCCCO)nc3c2c(=O)n(C)c(=O)n3C)C1 (stereo not drawn),1.27
16,O=C(Nc1ccc2c(c1)OCO2)c1cc(-c2ccncc2)nc2ccccc12,-13.1
17,CCN1CCN(c2cc(C)c3cc(NC(=S)N4CCCC(C)C4)ccc3n2)CC1 (stereo not drawn),-8.25
18,Cc1ccc(S(=O)(=O)NCCCNS(=O)(=O)c2ccccc2[N+](=O)[O-])cc1,6.57
19,C=CCN1C(=O)C(C)(C)Nc2ccccc21,-1.14
20,CC1CCCCC1NC(=O)C1Cc2ccccc2CN1S(C)(=O)=O (stereo not drawn),0.68
21,c1ccc(-c2nnc(SCc3nc4ccccc4[nH]3)o2)cc1,1.58
22,Cc1ccc(OCC(=O)Nc2cccc(-c3nnc(-c4ccccc4)o3)c2)c(C)c1,3.6
23,COc1ccccc1NC(=O)CNC(=O)c1ccccc1,5.4
